Results taken from PubChem BioAssay AID624058 (Broad Institute, 2012).
Records with an inconclusive call do not appear. The rule behind the calls is not given here.

assay: EDDHA-treated Pseudomonas aeruginosa growth inhibition – OD600, ATCC 15692, cherry-pick, set 2, dose response (AID 624058); conditions: P. aeruginosa ATCC 15692 with EDDHA, OD600, 24-30 h; series mostly up to 50 µM; growth inhibition: at the top concentration

Growth inhibition, inactive:
CCCNS(=O)(=O)c1ccc(OC)c(Cl)c1Cl 11.6%
Cn1cccc1C(C#N)c1cccc(F)c1C#N (centres undefined) -7.44% [at 16 µM]
O=[N+]([O-])c1ccc(N2CCCC2)nc1 53.4%
CCOC(=O)N1CCN(c2ccc(Cl)cc2)CC1 -3.24%
CCOC(=O)c1ccc(-c2ccc(CO)o2)cc1 14%
O=CN(c1ccccc1)c1ccc2ccccc2c1 11.5%
N#Cc1cc(-c2ccccc2)cnc1Cl 30.5%
N#C/C(=C/c1ccco1)c1nc2ccccc2s1 31.8%
CCOC(=O)/C=C(\C)Sc1cc(=O)oc2ccccc12 19.5%
O=C1C2C(C(=O)N1Cc1ccco1)C1C=CC2C12CC2 (centres undefined) 40%
O=[N+]([O-])c1ccc(N2CCCCC2)nc1 4.26%
COc1ccccc1C(C#N)c1cccc(Cl)n1 (centres undefined) 8.34%
CCOc1ccc(-n2cccc2C=O)cc1 38.6%
Cc1ccc(S(=O)c2ccc(C)cc2)cc1 22.7%
